HP1b chromo inh: HP1-beta chromodomain-methylated histone interaction inhibition; P83916; AlphaScreen HP1-beta / biotin-H3K9me3 peptide binding; actives 0.56% (n = 390,000); Potency, µM (highest dose often 114 µM), inactives show at the highest dose activity change, negative = inhibition, most hits filed as inhibitors; also: nearly all actives have a fitted effect of over 70% in size
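Compound inhibition of the preformed complex between 50 nM HP1-beta and 50 nM biotinylated H3K9me3 peptide was read by AlphaScreen. Buffer was PBS pH 7.4 with 0.01% Tween-20. Incubations ran 30 min at room temperature, with 10 ug/mL donor/acceptor beads.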
JMJD2A Tudor: JMJD2A Tudor domain (human) inhibition. AlphaScreen JMJD2A-Tudor / H3K4me3 peptide binding. Potency, µM (titrated, usually from 114 µM), without a hit: at the highest dose activity change, negative = inhibition, usual class: inhibitors. actives 4.4% (n = 390,000). AID 504339; also: % is scaled to controls: 0 for no effect and ±100 for the full control effect; nearly all actives have a fitted effect of over 50% in size
G9a block: G9a (human) methyltransferase inhibition; AID 504332; G9a H3K9 monomethylation, AlphaScreen, 2 h; actives 8.8% (n = 350,000); Q96KQ7; Potency, µM (doses to about 102 µM), without a hit: at the highest dose activity, negative = inhibition, usual class: inhibitors; also: % is scaled to controls: 0 for no effect and ±100 for the full control effect; nearly all actives have a fitted effect of over 75% in size
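Readings reflect AlphaScreen signal from monomethyl-H3K9 antibody detection. HMT at 20 nM; substrate b-H3K9 500 nM; cofactor SAM 20 uM; 2 h RT reaction; compounds tested as titrations in qHTS with 15 min preincubation.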
GLS inhibitor: inhibitors of human glutaminase (GLS) | O94925 | GLS enzymatic activity, qHTS titration | Potency, µM (titrated, usually from 45.5 µM), for the others: top-dose activity change, negative = inhibition, most hits filed as inhibitors | actives 0.21% (n = 410,000); also: % is scaled to controls: 0 for no effect and ±100 for the full control effect
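hKGA; 45 mM KH2PO4 pH 8.2 + 0.02% Tween-20; cpd via pin tool; 1 mM Gln soln; GluOx/HRP/Amplex Red; RT 30 min; fluor. t0 & final.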
BAZ2B block: BAZ2B (human) inhibition; AlphaScreen BAZ2B-H3K14Ac peptide displacement; Potency, µM (titrated, usually from 114 µM), without a hit: at the highest dose activity change, negative = inhibition, hits mostly inhibitors; actives 4.4% (n = 360,000); Q9UIF8; also: % is scaled to controls: 0 for no effect and ±100 for the full control effect; nearly all actives have a fitted effect of over 60% in size
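Compounds, titrated to a top concentration of 110 uM, were incubated 30 min at room temperature with preformed BAZ2B/acetyl-K14 H3 peptide complex (50 nM each). Proximity signal was measured by AlphaScreen after 20 min with beads.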
The depositor's hits bear a star; u = inconclusive; x = no result given; ! = not active in a repeat; [ ] = remark or other dose. The list is not random: actives were taken first. Their share in the collection is about 10%. Calls follow the shape of the dose curve; as a rule, active = well fitted curve in the direction sought with a large enough effect; inconclusive = small, poorly fitted or top-dose-only effect, or another doubt; inactive = no such curve, though single readings can be large; an effect the other way counts as inactive or inconclusive. Potency is read from the fitted curve at half-maximal effect.

SMILES | HP1b chromo inh | JMJD2A Tudor | G9a block | GLS inhibitor | BAZ2B block
Cc1ccc(S(=O)(=O)NCCC(=O)NCCSc2ccc(Br)cc2)cc1 | 55.3% | 6.2% | 22.0% | 2.9% | 11.8%
CN(C)S(=O)(=O)c1cccc(C(=O)N(Cc2ccc(F)cc2)Cc2ccco2)c1 | -3.7% | -35.6% | 6.3%[2.33 µM] | -11.9% | 7.8%
CC(C)NC(=S)Nc1c(N)[nH]c(=O)[nH]c1=O | 26.2% | -5.1% | 56.2µM* | 27.4% | -0.9%
Cc1ccnc(NS(=O)(=O)c2ccc(N3C(=O)c4c(Cl)c(Cl)c(Cl)c(Cl)c4C3=O)cc2)n1 | u | 89.1µM* | u | -9.3% | u
Cc1nc2nc(C)c(NS(=O)(=O)c3ccc4c(c3)CCCC4)c(=O)n2[nH]1 | -16.1% | 3.5% | 70.8µM* | 32.5% | -6.2%
CC(=O)N1CCN(c2ccc(NCc3ccc(Br)o3)cc2)CC1 | -7.5% | u | 3.2%[0.501 µM] | 24.9% | u
COc1ccc(CNC(=O)COC(=O)CCC(=O)c2cccs2)cc1 | -0.7% | -12.3% | 25.8%[59 µM] | 18.4% | 1.2%
Cc1ccc(C)c(S(=O)(=O)N2CCCOC2CNC(=O)C(=O)NCCCn2ccnc2)c1 (stereo unspecified) | u | -33.1% | 2.4%[59 µM] | 11.5% | 44.7µM*
Cc1cc(Cl)cc(Br)c1OCCNCC(C)O (stereo unspecified) | 32.7% | -3.2% | 5.3%[12.7 µM] | -7.2% | -3.3%
COc1cc(OC)cc(-c2c(C#Cc3ccsc3)c3cc(-c4ccc5[nH]ccc5c4)ccc3n2C)c1 | 34.2% | -6.2% | 2.9%[0.501 µM] | 2.0% | -3.7%
Nc1nonc1-c1nc2ccccc2n1CC(=O)Nc1ccccc1C(=O)O | 27.4% | -6.2% | 37.1%[59 µM] | -6.0% | 6.3%[57.1 µM]
CC(C)(C)NC(=S)N/N=C/c1c(Cl)cccc1Cl | 31.4% | -14.0% | x | 1.7% | u
Cc1cc(NC(=O)CSc2cn(CCNC(=O)c3ccccc3)c3ccccc23)no1 | 8.91µM* | 22.4µM* | u | 8.91µM* | 7.3%
c1ccc2c(c1)Nc1cc3ccccc3cc1O2 | 17.6% | -14.6% | x | 11.9% | x
O=C(c1ccc(Cl)c([N+](=O)[O-])c1)N1CCN(c2ccccn2)CC1 | 17.7% | -19.7% | -12.9%[59 µM] | 19.6% | -5.5%
CCn1c(SCC(=O)Nc2ccc(N3CCOCC3)c(Cl)c2)nnc1-c1ccc(N)cc1 | 42.5% | u | 44.7µM* | 5.4% | -1.1%
CC(C)C(=O)N1CCC(c2nc(-c3ccc(S(=O)(=O)N4CCCC4)cc3)no2)CC1 | 15.5% | -7.4% | -6.3% | -2.7% | -24.1%
CCCn1nc(NC(=O)C(C)(C)C)c2cc3cc(OC)ccc3nc21 | 107.9% | 85.8% | 158.6% | 0.7% | 79.6%
NC(=O)c1cc[n+](CC2=C(C(=O)O)N3C(=O)[C@@H](NC(=O)C(c4ccccc4)S(=O)(=O)[O-])[C@H]3SC2)cc1 (stereo partly specified) | u | 1.12µM* | -12.8% | 0.794µM* | 2.1%
COc1ccc(-n2c(SCC#N)nnc2-c2ccc(NS(=O)(=O)c3ccc(C)cc3)cc2)cc1 | 11.0% | -23.5% | -5.6%[59 µM] | 23.1% | -27.9%
O=C(c1cc(N2C(=O)C3C4CCC(C4)C3C2=O)ccc1Cl)N1CCN(c2ccc(F)cc2)CC1 (stereo unspecified) | 0.0% | -26.9% | u | 12.7% | -11.8%
CCOC(=O)c1ccc(NC(=O)NCc2ccc(OC)cc2)cc1 | 17.7% | -13.8% | 3.7% | 4.1% | -2.0%
COc1ccc(C(=O)OCC(=O)Nc2ccc([N+](=O)[O-])cc2OC)c(O)c1 | 37.3% | -5.6% | -1.9% | -0.8% | -20.5%
COc1ccc(C(C(=O)NC2CCCC2)N(C(=O)c2snc(C(N)=O)c2N)c2cccc(O)c2)cc1 (stereo unspecified) | -25.9% | u | 70.8µM* | 0.0% | u
O=C(Nc1nc2ccccc2c(=O)s1)c1ccco1 | 19.5% | -14.6% | 70.8µM* | -0.5% | -28.7%
SMILES | HP1b chromo inh | JMJD2A Tudor | G9a block | GLS inhibitor | BAZ2B block
O=C(N/N=C/c1ccccn1)c1cc(-c2ccncc2)nc2ccccc12 | 40.4% | -0.7% | -3.8%[59 µM] | -8.5% | 79.4µM*
Cc1[nH]n(-c2nc(-c3cccc([N+](=O)[O-])c3)cs2)c(=O)c1C | 9.0% | -25.0% | -11.4% | 4.3% | -0.4%
CCn1c(SCC(=O)Nc2ccc(C)cc2)nc2sc3c(c2c1=O)CCN(C)C3 | 3.1% | -32.1% | u | -1.0% | -21.3%
Cc1ccc([C@H]2Nc3ccc(S(=O)(=O)Nc4cccc(Cl)c4C)cc3[C@H]3C=CC[C@H]32)cc1 | 1.2% | u | 14.1µM* | 4.7% | u
Cc1ccc(-n2c(N)c(C(=O)NCc3cccnc3)sc2=S)cc1 | u | -23.0% | 10µM* | -13.4% | 0.0%
COc1ccc(C(=O)Nc2cc(C(=O)c3ccccc3)c(C)oc2=O)cc1 | u | u | 8.91µM* | 6.2% | u
COc1ccccc1N1CCN(C2CCN(S(=O)(=O)c3ccc(NC(C)=O)cc3)CC2)CC1 | 13.6% | -7.7% | -4.4% | 0.0% | -3.8%
COc1cc(NC(=O)CN2CCN(c3ccccc3O)CC2)c(C)cc1[N+](=O)[O-] | 15.2% | -16.2% | 10µM* | -4.6% | -8.2%
Cc1ccc(C(=O)CSc2nc3cc(S(=O)(=O)N4CCOCC4)ccc3o2)cc1 | 5.4% | -13.3% | 31.6µM* | -3.6% | 2.3%
CCOc1ccccc1C(=O)OCC(=O)Nc1ccc(N2CCCCC2)cc1 | u | -49.6%[57.1 µM] | u | 42.4% | 4.3%
CCc1cc(=O)oc2c(C)c(O)c(CN3CCCCC3)cc12 | 23.9% | 79.4µM* | 20.1% | 26.5% | 8.9%
COc1ccc(S(=O)(=O)Nc2ccccc2C(=O)NCc2cccnc2)cc1OC | 20.6% | -7.4% | 6.0% | -7.6% | 0.4%
COc1ccc(N2C(=O)/C(=C/c3cccnc3)NC2=S)cc1 | 33.8% | -11.6% | u | -2.5% | 5.3%
Cc1ccc(NC(=O)c2ccc(NCCCN3CCC(C)CC3)c([N+](=O)[O-])c2)cc1F | 2.4% | 79.4µM* | 70.8µM* | 0.0% | -12.3%
CC1=NOC(=O)/C1=C/c1ccc(O)cc1 | 41.3% | 15.8µM* | 50.1µM* | -14.9% | 50.1µM*
Cc1cc(C)c2c(c1)C1C=CCC1C(c1ccc(S(=O)(=O)N3CCOCC3)cc1)N2 (stereo unspecified) | 15.1% | -16.2% | 8.91µM* | -13.5% | -12.2%
Cc1nnc(SCC(=O)Nc2cccc([N+](=O)[O-])c2)n1CC1CCCO1 (stereo unspecified) | 21.3% | -2.0% | 13.2% | -0.4% | -12.8%
Cc1ccccc1C(=O)NCC(c1ccc(N(C)C)cc1)N1CCCC1 (stereo unspecified) | -19.4% | u | -35.2%[59 µM] | 23.1% | u
O=c1c(O)c(-c2ccc(O)cc2O)oc2cc(O)cc(O)c12 | x | x | 39.8µM*! | x | 50.1µM*
Cn1c(=O)c2[nH]c(-c3ccccc3Cl)c(O)c2n(C)c1=O | 48.6% | 7.3% | 44.7µM* | 22.4µM* | -26.3%
COC(=O)N/N=C/c1ccc(-c2cccc(Cl)c2)o1 | 15.3% | -23.8% | u | -11.8% | u
Cc1c(C(=O)OC(C)C(C)C[N+](C)(C)C)oc2ccccc12 (stereo unspecified) | 14.5% | 56.2µM* | 12.6µM* | u | -20.5%
CCCCCCN1C=CC=C/C1=C\C=C(C#N)C#N | -31.4% | u | -48.2%[12.7 µM] | 7.9% | 35.5µM*
Cc1noc(C)c1C(=O)N1CCCc2ccccc21 | 32.5% | -4.8% | -17.5%[59 µM] | 5.0% | -17.3%
CCCS(=O)(=O)c1c(S(=O)(=O)CCC)c2cnccn2c1C(=O)c1ccc(F)cc1 | 9.3% | -14.0% | 5.9% | 4.3% | -4.9%
CC(C)=CCC/C(C)=C/CNC(=O)C[C@H]1C[C@H](C(=O)N2CCCCC2)[C@@]2(CCc3ccccc3)c3[nH]c4cc(-c5ccco5)ccc4c3CCN2C1=O | 7.5% | -34.8% | x | -2.1% | x
COC(=O)Cc1[nH]n(-c2ccccc2)c(=O)c1C(C)=Nc1ccccc1 | 0.1% | -22.7% | 50.1µM* | 11.5% | -30.3%
